# Shown are actives, neighbours in structure and some others; about 12% of the full set was active somewhere.
# Sfp PPTase inh: Sfp phosphopantetheinyl transferase inhibition | Q9F4F7 | Biochemical Sfp PPTase activity, qHTS | Potency, µM, inactives show largest response in the series, negative = inhibition, most hits filed as inhibitors | hit rate 3.5% among 310,000 | AID 1490;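 further: the enzyme is Sfp with the accession as filed and its product quenches rhodamine fluorescence; 0% = enzyme reaction without inhibitor and -100% = no enzyme wells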
#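 Buffer: 50 mM Hepes-Na pH 7.6, 10 mM MgCl2, 0.01% Nonidet P-40, 0.01% BSA. Enzyme 15 nM, pre-exposed to compound 15 min; substrates then added and fluorescence change tracked over 30 min.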
# JMJD2A Tudor inh: inhibitors of human JMJD2A Tudor domain; hit rate 4.4% among 390,000; AID 504339; Potency, µM (highest dose often 114 µM), without a hit: at the top dose activity change, negative = inhibition, actives largely listed as inhibitors; AlphaScreen JMJD2A-Tudor / H3K4me3 peptide binding; O75164; further: on the % scale 0 is the no-effect control and ±100 the full control effect; nearly all actives have a fitted effect of over 50% in size
# HP1b chromo inh: blocks HP1-beta chromodomain binding to methylated histone tails; AlphaScreen HP1-beta / biotin-H3K9me3 peptide binding; Potency, µM (doses to about 114 µM), for inactives: at the highest dose activity change, negative = inhibition, actives largely listed as inhibitors; hit rate 0.56% among 390,000; AID 540317; further: nearly all actives have a fitted effect of over 70% in size
#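 HP1-beta protein (50 nM final) preincubated 30 min at room temperature with biotinylated H3(1-18)K9me3 peptide (50 nM) in PBS pH 7.4, 0.01% Tween-20, then compound added for 30 min. AlphaScreen streptavidin donor/nickel chelate acceptor beads (10 ug/mL final), 30 min dark, luminescence read.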
# BAZ2B inh: blocks human BAZ2B. Q9UIF8. AlphaScreen BAZ2B-H3K14Ac peptide displacement. Potency, µM (highest dose often 114 µM), for the others: at the top dose activity change, negative = inhibition, hits mostly inhibitors. hit rate 4.4% among 360,000. AID 504333; further: on the % scale 0 is the no-effect control and ±100 the full control effect; nearly all actives have a fitted effect of over 60% in size
#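 BAZ2B 50 nM plus b-H3(5-23)K14Ac 50 nM, PBS pH 7.4/0.01% Tween-20, 30 min RT; compound added (max 110 uM), 30 min RT; streptavidin donor/Ni-chelate acceptor beads 10 ug/mL final, 20 min dark; AlphaScreen read.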
# G9a block: inhibitors of human histone lysine methyltransferase G9a | Q96KQ7 | G9a H3K9 monomethylation, AlphaScreen, 2 h | Potency, µM (titrated, usually from 102 µM), without a hit: top-dose activity, negative = inhibition, most hits filed as inhibitors | hit rate 8.8% among 350,000 | AID 504332; further: on the % scale 0 is the no-effect control and ±100 the full control effect; nearly all actives have a fitted effect of over 75% in size
#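 Signal arises when biotinylated H3K9 peptide, once monomethylated, bridges streptavidin donor and antibody-captured acceptor beads. Enzyme at 20 nM was preincubated 15 min with test compounds; peptide 500 nM and SAM 20 uM then reacted for 2 h.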
# L3MBTL1 inh: inhibitors of human L3MBTL1 | Q9Y468 | AlphaScreen L3MBTL1–H3K9me1 peptide binding | Potency, µM (series often up to 57.1 µM), for inactives: at the highest dose activity, negative = inhibition, hits mostly inhibitors | hit rate 0.66% among 230,000; further: on the % scale 0 is the no-effect control and ±100 the full control effect; nearly all actives have a fitted effect of over 60% in size
# Target sequence (Q9Y468 whole entry, looked up): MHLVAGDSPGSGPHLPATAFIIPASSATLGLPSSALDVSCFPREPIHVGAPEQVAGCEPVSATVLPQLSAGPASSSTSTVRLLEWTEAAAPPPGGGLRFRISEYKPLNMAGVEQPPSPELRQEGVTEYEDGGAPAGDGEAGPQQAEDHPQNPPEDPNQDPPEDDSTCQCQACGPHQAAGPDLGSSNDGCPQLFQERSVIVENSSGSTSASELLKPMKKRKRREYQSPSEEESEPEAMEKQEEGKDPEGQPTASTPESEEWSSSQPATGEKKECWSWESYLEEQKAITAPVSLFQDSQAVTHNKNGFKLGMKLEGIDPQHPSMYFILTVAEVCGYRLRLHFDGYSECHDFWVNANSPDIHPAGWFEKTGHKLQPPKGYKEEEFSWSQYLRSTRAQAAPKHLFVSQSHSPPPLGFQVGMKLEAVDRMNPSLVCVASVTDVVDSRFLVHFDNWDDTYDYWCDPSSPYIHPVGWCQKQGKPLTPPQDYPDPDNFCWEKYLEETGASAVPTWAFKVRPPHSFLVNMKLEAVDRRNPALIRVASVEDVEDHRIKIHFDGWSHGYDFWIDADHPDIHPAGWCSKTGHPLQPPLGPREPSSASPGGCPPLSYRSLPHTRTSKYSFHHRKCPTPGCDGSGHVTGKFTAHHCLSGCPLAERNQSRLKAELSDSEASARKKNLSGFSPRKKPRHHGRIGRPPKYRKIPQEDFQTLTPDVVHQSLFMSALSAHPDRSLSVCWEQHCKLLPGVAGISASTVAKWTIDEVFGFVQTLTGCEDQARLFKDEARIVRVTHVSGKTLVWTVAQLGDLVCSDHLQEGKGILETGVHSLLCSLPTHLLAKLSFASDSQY
#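 AlphaScreen assay: L3MBTL1 (50 nM final) was preincubated 30 min at room temperature with biotinylated H3(1-15)K9me1 peptide (75 nM final), then 30 min with library compounds; streptavidin donor and nickel chelate acceptor beads (10 ug/mL final) added, 30 min dark.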
# Active calls of the source: *; ? = inconclusive; / = no result shown; [ ] = another dose, or the depositor's remark. The call rests on the fitted dose curve; in most records, active means well fitted curve in the direction sought with a large enough effect; inconclusive means small, poorly fitted or top-dose-only effect, or another doubt; inactive means no such curve, though single readings can be large; an effect the other way counts as inactive or inconclusive. Potency means the concentration at half of the fitted maximal effect.
SMILES,Sfp PPTase inh,JMJD2A Tudor inh,HP1b chromo inh,BAZ2B inh,G9a block,L3MBTL1 inh
Fc1ccc(-n2c(=S)[nH]c3cccnc32)cc1,28.2µM*,15.8µM*,70.8µM*,4.6%,/,7.7%
N#CC(=C1CCCC1)c1nc(-c2ccccc2O)cs1,?,-22.7%,5.8%,-31.6%,35.5µM*,-8.6%
Cc1ccc(NC2=CC(=O)C(=O)c3ccccc32)cc1,-18.7%,?,-29.2%,39.8µM*,?,?
CCCCOc1ccc(C(=O)CCN2CCOCC2)cc1,?,-18.0%[57.1 µM],20.3%,-0.1%,22.4µM*,9.3%
COC(=O)c1ccc(C23CC2(C(NP(=O)(c2ccccc2)c2ccccc2)c2ccccc2)C3)cc1 (stereo not drawn),-23.2%,/,/,/,/,/
Cc1ccc(CNC(=O)C2CCN(c3ncnc4c3nc3n4CCCCC3)CC2)cc1,/,3.3%,29.0%,6.4%,5.1%[59 µM],/
CCCSc1ncc(Cl)c(C(=O)Nc2c(C(=O)c3ccc(C)cc3)oc3ccccc23)n1,/,-9.7%,-12.1%,0.7%,4.8%[59 µM],/
Cc1cccc(NC(=O)CNC(=O)c2ccc3nc[nH]c3c2)c1C,/,-27.0%,-6.4%,50.1µM*,?,?
CCOc1ccc(NC(=O)Cn2nc(Cc3cccnc3)c3ccccc3c2=O)cc1,/,-15.2%,42.2%,-25.2%,-0.9%[59 µM],/
O=C(NCC(c1ccc2c(c1)OCO2)N1CCOCC1)c1cccc(Cl)c1 (stereo not drawn),/,-3.9%,26.3%[57 µM],2.5%,21.1%[59 µM],/
CC(C)NC(=O)Cn1ccc2cc(S(=O)(=O)N3CCCCCC3)ccc21,/,-8.3%,20.1%,-15.6%,-22.8%[59 µM],/
O=C(CSc1nn(-c2ccccc2)c(=S)s1)Nn1cnnc1,10.9%,-10.8%,11.2%,-4.2%,-3.0%[59 µM],2.7%
O=C(NCCn1cc(SCc2ccc(F)cc2)c2ccccc21)c1cccs1,/,-13.4%,34.3%,-37.0%,-4.2%[59 µM],/
CCN(CC)S(=O)(=O)c1ccc(C)c(NC(=O)CNCc2ccccc2OC)c1,?,11.2µM*,-22.4%,21.6%,25.1µM*,/
CCOc1ccc(C(=O)Oc2c(Sc3ccccc3)c(C)nn2C(C)(C)C)cc1OCC,/,-0.3%,28.0%,4.8%,-3.5%[59 µM],/
O=C(O)CN1C(=O)/C(=C/c2ccc(N3CCCCC3)o2)SC1=S,28.2µM*,?,?,35.5µM*,25.1µM*,31.6µM*
Cc1cccc(NC(=S)N2CCN(S(=O)(=O)c3cccc(F)c3)CC2)c1,11.5%,-11.1%,5.8%,-38.7%,1.5%,-3.7%
C=CC(C1=CC(=O)C(OC)=CC1=O)c1ccc(OC)cc1 (stereo not drawn),39.8µM*,/,/,/,/,/
Cc1ccc(CNc2nc3c([nH]2)c(=O)n(C)c(=O)n3C)cc1,-9.1%,-12.5%,12.2%,6.0%,44.7µM*,2.0%
Cc1ccc(C(NC(=O)N2CCN(C)CC2)C(Cl)Cl)cc1F (stereo not drawn),15.4%,-14.1%,28.2%,-15.7%,?,4.5%
CC(=O)Nc1sc(N/N=C\c2ccccc2Cl)nc1-c1cccs1,-14.7%,?,-3.2%,14.5%,-21.7%[59 µM],10.1%
O=C(O)c1cc(Br)ccn1,35.5µM*,3.16µM*,7.4%,/,15.8µM*,/
Cn1c(CCN2CCOCC2)nc2cc(NC(=O)COc3ccc(Cl)cc3)ccc21,4.1%,1.4%,15.8%,-5.6%,-11.1%,-5.6%
O=C(CCCCCN1C(=O)CCC1=O)Nc1ncn[nH]1,-11.1%,50.1µM*,47.2%,50.1µM*,13.1%[12.7 µM],-12.3%
Cc1ccc2[nH]c(O)c(N=O)c2c1,7.7%,-5.6%,21.6%,2.4%,-37.6%,?
CCCCNC(=O)CCCN1C(=O)c2ccccc2Sc2ncccc21,/,8.1%,41.2%,-5.1%,13.0%[59 µM],/

# Screening data deposited in PubChem BioAssay by National Center for Advancing Translational Sciences (NCATS).
